Data taken from PubChem BioAssay AID492947 (National Center for Advancing Translational Sciences (NCATS), 2010).
About 80 (0.02%) of roughly 330,000 compounds were called active. Calls come from the whole dose curve; as a rule, active = well fitted activation curve with a large enough effect; inconclusive = small, poorly fitted or top-dose-only effect; inactive = flat fitted curve, though single readings scatter. The list comes from a sample in which actives are over-represented; it also holds similar structures and randomly drawn compounds. A call without a number means that no potency is given here.

Molecular target: Beta-2 adrenergic receptor (Homo sapiens) (UniProt P07550)
Sequence (P07550 whole entry, looked up): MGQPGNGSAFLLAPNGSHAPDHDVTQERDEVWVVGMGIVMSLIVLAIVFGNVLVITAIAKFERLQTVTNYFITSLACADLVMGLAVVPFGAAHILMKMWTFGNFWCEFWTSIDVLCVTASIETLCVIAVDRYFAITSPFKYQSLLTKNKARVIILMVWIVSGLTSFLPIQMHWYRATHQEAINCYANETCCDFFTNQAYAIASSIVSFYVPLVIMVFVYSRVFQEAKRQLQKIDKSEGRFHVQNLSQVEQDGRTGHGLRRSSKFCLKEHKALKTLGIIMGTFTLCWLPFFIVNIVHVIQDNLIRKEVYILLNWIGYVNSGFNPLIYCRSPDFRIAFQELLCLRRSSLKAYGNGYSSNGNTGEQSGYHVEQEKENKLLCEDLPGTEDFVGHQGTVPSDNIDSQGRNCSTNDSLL
Test: qHTS assay of beta-arrestin-biased ligands of beta2-adrenergic receptor; note: nearly all actives have a fitted effect of over 65% in size
Conditions: beta-arrestin recruitment to beta2AR, cell-based reporter; series mostly up to 46.1 µM
Text: NIH Molecular Libraries Probe Production Network [MLPCN]
NIH Chemical Genomics Center [NCGC]
PI: Bryan Roth and Bob Lefkowitz
The concept of biased agonism is an emerging concept of molecular pharmacology which proposes that seven transmembrane receptors (7TMRs) or G protein-coupled receptors (GPCRs), exist in multiple signaling conformations and complexes and that ligands (either agonists or antagonists) can induce signaling biased responses for distinct signal transduction cascades.
Furthermore, accumulating evidence over the last decade has drawn attention to a novel function of beta-arrestins as signal transducers that scaffold various signaling molecules upon activation of 7TMRs. […] This beta-arrestin-biased signaling presumably leads to distinct physiological outcomes from those by G protein activation.
Additionally, the active receptor conformations which […] on this beta-arrestin signaling are likely different from those activating G protein signaling
The goal of this screening project will be to discover and optimize novel beta-arrestin-biased ligands for beta2-AR signaling. A luminescent cell-based assay for beta2-AR-mediated agonism, known as the Tango assay, has been validated in which ligand binding of a recombinant beta2-AR and subsequent recruitment of a recombinant beta-arrestin lead to the release of the transcriptional activator tTA, which upregulates transcription of a tTA-responsive luciferase gene. […] Compounds were screened as a concentration-titration series that ranged from 46 microM to 0.6 nM.
NCGC Assay Protocol Summary:
Tango cells were dispensed into white, solid, tissue-culture-treated 1536-well plates at 1500 cells/well in DMEM, containing 1% fetal bovine serum (FBS). Then, 23 nL of compounds or DMSO were delivered to each well using a pin tool. Plates were incubated at 37 degrees C, 5% CO2 for 18 hr. Then 2.5 uL luminescent substrate mix (in-house prepared: 150 mM Tris-Cl, pH 7.6, 3 mM MgCl2, 1% Triton X-100, 5 mM DTT, 0.5 mM CoA, 0.15 mM ATP, 0.44 mM D-luciferin, final concentrations) was added to each well. Plates were then incubated for 15 minutes at room temperature, and subsequently measured on a ViewLux plate reader for luminescent signal using a clear filter with a 10 second exposure and 2x binning. The %Activity was determined from the corrected luminescence values.
Concentration-response curves were fitted to the signals arising from the resulting luminescence. The concentration-effect curves were then classified based on curve quality (r2), response magnitude and degree of measured activity, and compounds were subsequently categorized based on their curve class.
Keywords: biased agonism, beta2-AR, beta-arrestin, GPCR, 7TMR, Tango, luminescence, MLSMR, MLPCN, NIH Roadmap, qHTS, NCGC
Potency is the fitted concentration of half-maximal effect.

Compound	Potency
CCOC(=O)N/N=C1\CC(C)S(=O)(=O)c2ccc(Cl)cc21 (centres undefined)	inactive
CC(=O)c1cccc(NC(=O)CN2C(=O)c3cccnc3Oc3ccc(Cl)cc32)c1	inactive
Cc1ccccc1CCNC(=O)C1CCC(=O)N(Cc2ccc(Cl)cc2)C1 (centres undefined)	inactive
Cc1cccc(C)c1N1C(=O)CN(Cc2ccccc2)C1=S	inactive
CCOC(=O)c1c(-c2cccc(N)c2)cn2ccccc12	inactive
O=C(Nc1c(-c2ccccc2)nc2c(Br)cc(Br)cn12)c1ccco1	inactive
COC(=O)CN1C(=O)C(C)(C)Oc2ccc(C(=O)Nc3cccc(OC)c3)cc21	inactive
CCN(Cc1ccccc1)C(=O)CSc1nc(C)cc2c1C(=O)OC2	inactive
COC(=O)C(C)n1cnc2c(nnn2-c2ccc(F)cc2)c1=O (centres undefined)	inactive
COc1ccc(-n2nnnc2SCC(=O)NCc2cccs2)cc1	inactive
O=C(c1cc2ccccc2o1)N1CCN(c2cccc(C(F)(F)F)c2)CC1	inactive
COc1ccc(OC)c(CNC(=O)c2cc(=O)[nH]c3ccc(S(=O)(=O)N4CCCC4)cc23)c1	inactive
CC1CCCCC1NC(=O)c1cc(=O)[nH]c2ccccc12 (centres undefined)	inactive
CCOC(=O)C1CCN(Cc2coc3ccc(Cl)cc3c2=O)CC1	inactive
NC(=O)c1ccsc1NC(=O)COC(=O)Cc1n[nH]c(=O)c2ccccc12	inactive
Cc1ccc(S(=O)(=O)NCCC(=O)NNC(=O)C2COc3ccccc3O2)cc1 (centres undefined)	inactive
CC(C)CCNC(=O)CN(C(=O)Cn1nnc(-c2ccc(F)cc2)n1)C1CCCC1	inactive
CCOC(=O)CC1COCCN1C(=O)c1cc(COc2ccc(F)c(F)c2)on1 (centres undefined)	inactive
CCOC(=O)Cn1c(O)c(N=NC(=O)CNC(=O)Cc2ccccc2)c2ccccc21	inactive
FC(F)(F)c1cc(C(F)(F)F)c2ccc(N3CCN(c4ccccc4)CC3)nc2n1	inactive
CCc1ccc(-c2nc(SCC(=O)NC3CCCC3)n[nH]2)cc1	inactive
O=C(NCc1ccccc1)C1CCCN(c2nc3ccsc3c(=O)s2)C1 (centres undefined)	inactive
Cc1ccc(C(=O)N2CC(=O)Nc3ccc(F)cc3C2c2ccc(F)cc2)cc1 (centres undefined)	inactive
Cc1ccc(NN=Nc2nc3c([nH]2)c(=O)n(C)c(=O)n3C)cc1	inactive
Cc1ccc(SCC(=O)NNC(=O)c2ccc(S(C)(=O)=O)cc2)cc1	inactive

Compound	Potency
COc1ccc(CC(NC(C)=O)C(=O)NC2CCN(C(=O)C3CC3)CC2)cc1OC (centres undefined)	inactive
Cc1ccsc1C(=O)OCC(=O)NCCc1ccccc1	inactive
Cc1ccccc1NC(=O)C(C)OC(=O)CCC(=O)N(CC(C)C)c1c(N)n(CC(C)C)c(=O)[nH]c1=O (centres undefined)	inactive
CCN(C(=O)COC(=O)c1c(NC(C)=O)sc(C)c1C)C1CCS(=O)(=O)C1 (centres undefined)	inactive
CCCCN=C1N/C(=C\c2ccco2)C(=O)N1c1ccccc1	inactive
Cc1ccc(NC(=S)NCCc2ccc(Cl)cc2)c(C)c1	inactive
CN(CC(=O)Nc1ccc(F)c(F)c1F)C(=O)Cn1cnc2c1c(=O)n(C)c(=O)n2C	inactive
CCN(CC)Cc1csc2ccc(Br)cc12	inactive
Cc1cc(C)c(C#N)c(SCC(=O)NN2CC(=O)N(c3ccccc3F)CC2=O)n1	inactive
COc1ccccc1OCc1ccc(C(=O)NC(C)c2ccccc2)o1 (centres undefined)	inactive
COC(=O)C1(C)NC(c2ccc(C)cc2)C2C(=O)N(c3ccc(F)cc3)C(=O)C21 (centres undefined)	inactive
CCc1ccc2oc(=O)cc(CN3CCCCC3C)c2c1 (centres undefined)	inactive
Cc1cc(NC(=O)CSc2nccn2-c2ccc([N+](=O)[O-])cc2)no1	inactive
COC(=O)[C@H](CC(C)C)NC(=O)N1CCCCC1C (some centres undefined)	inactive
Oc1ccc(N=Cc2sc3ccccc3c2Cl)cc1	13 µM (active)
CCn1ccnc1CN1CCCC(C(=O)c2ccc3c4c(cccc24)CC3)C1 (centres undefined)	inactive
COc1ccc2c(-c3ccccc3)cc(SCC(=O)N(C)C3CCS(=O)(=O)C3)nc2c1 (centres undefined)	inactive
Cc1nc2scc(-c3cccs3)c2c(=O)n1N	inactive
COc1cc(C2C3=C(CCCC3=O)OC3=C2C(=O)CCC3)ccc1OCC(=O)Nc1ccccc1	inactive
CC1Cc2ccccc2N1C(=O)Cn1cnc2ccccc2c1=O (centres undefined)	inactive
CCOc1cc2[nH]c(=S)n(CCCN3CCCC3=O)c(=O)c2cc1OCC	inactive
CC(=O)Oc1ccc(-c2cccc(C(=O)N3CCCCC3)c2)cc1	inactive
C[C@H]1COC(=O)[C@H](CC(=O)OC(C)(C)C)C/C=C\C[C@@H](CC(=O)N[C@H](CO)Cc2ccccc2)C(=O)N1	inactive
COc1ccc(OC)c(CNC(=O)Cn2nc(C)c3c(C)n(-c4ccc(C)cc4)nc3c2=O)c1	inactive
C=C1CCN([C@H](C(=O)NCc2cc(OC)c(OC)c(OC)c2)C(C)C)S(=O)(=O)c2ccccc21	inactive

Compound	Potency
NS(=O)(=O)c1cc2c(cc1Cl)NC(C(Cl)Cl)NS2(=O)=O (centres undefined)	inactive
COc1ccc(C(=O)N(CCN2CCOCC2)CC(=O)NC2CCCC2)cc1OC	inactive
CCCn1c(C(Cc2ccccc2)NC(=O)COC)nc2ccccc21 (centres undefined)	inactive
Cc1ccc(NC(=O)CN(C)C(=O)COC(=O)c2nccnc2N)cc1	inactive
COc1ccc(N=Nc2c(-c3ccc(OC)cc3)[nH]oc2=O)cc1	inactive
COc1ccccc1OCCn1c(SCC(N)=O)nc2ccccc21	inactive
Cc1csc2ncc(C(=O)N(Cc3ccccc3)c3ccccn3)c(=O)n12	inactive
COC/C=C/C1=CC2=CC(=O)C(C)(OC(=O)CCC(=O)OC)C(=O)C2=CO1 (centres undefined)	inactive
CC(OC(=O)CN1C(=O)c2ccccc2C1=O)C(=O)c1ccccc1 (centres undefined)	inactive
COCCn1c(SCC(=O)Nc2cc(OC)ccc2OC)nc2c(c1=O)SC(C)C2 (centres undefined)	inactive
COc1cccc(N(CC(=O)NC2CCCC2)C(=O)CCCC(=O)Nc2ccccn2)c1	inactive
CSc1nc2nc3c(c(=O)n2[nH]1)CCC3	inactive
Cn1c(SCC(=O)Nc2ccc(Cl)cc2)nc(O)cc1=O	inactive
O=C(Cn1nnc2ccccc2c1=O)Nc1cc(C(F)(F)F)ccc1N1CCOCC1	inactive
CCCOc1ccc(Cc2c(Cl)nc(SC)nc2NC)cc1	inactive
CCCOc1ccc(-c2c(C(=O)N/N=C/c3ccco3)nnn2-c2nonc2N)cc1	inactive
COc1ccc(Cn2c(-c3ccc(Cl)cc3)c[n+]3ccccc23)cc1	inactive
O=S(=O)(NC1CCCCC1)c1ccc(F)c2ccccc12	inactive
c1ccc(-c2cnc(CN3CCN(c4ccccc4)CC3)o2)cc1	inactive
CCOC(=O)C1CCN(C(=O)COC(=O)C2CCN(S(=O)(=O)c3ccc4c(c3)OCCO4)CC2)CC1	inactive
COc1ccc(CNS(=O)(=O)c2cc3c4c(c2)CCN4C(=O)CC3)cc1	inactive
COc1ccccc1CNS(=O)(=O)CC12CCC(CC1=O)C2(C)C (centres undefined)	inactive
CC(=O)N/C(=C\c1ccccc1)C(=O)OC(C)C(=O)N(C)c1ccccc1 (centres undefined)	inactive
CCOCCCNC(=O)c1cn(CC(C)C)c(=O)c2c1c1ccccc1n2C	inactive
OC(COCC1COc2ccccc2O1)CN1CCN(c2ccc(F)cc2)CC1 (centres undefined)	inactive

Compound	Potency
COc1ccc2ccccc2c1CNCc1ccccn1	inactive
COc1ccc(OCC(=O)NCCc2ccc(S(N)(=O)=O)cc2)cc1	inactive
COc1ccc(S(=O)(=O)N(C)C[C@H]2Oc3ccc(NS(=O)(=O)c4cccs4)cc3CC(=O)N([C@H](C)CO)C[C@H]2C)cc1	inactive
CN(c1cccc(NC(=O)c2ccc(CN3CCc4ccccc4C3)cc2)c1)S(C)(=O)=O	inactive
CC(C)C(c1nnnn1C(C)(C)C)N1CCN(Cc2cccnc2)CC1 (centres undefined)	inactive
O=C(CN(Cc1ccccc1)C(=O)c1ccc2c(c1)OCCO2)NCc1ccc2c(c1)OCO2	inactive
COc1ccc(C(C)=O)cc1CN1C(=O)NC2(CCCCC2C)C1=O (centres undefined)	inactive
CCOC(=O)N1CCC(N(CCOC)C(=O)Nc2ccc(C)c(C)c2)CC1	inactive
CCc1cccc(C)c1NC(=O)COC(=O)CC1CCCC1	inactive
CC1CCCC(NC(=O)c2cc(-c3ccncc3)nc3ccccc23)C1C (centres undefined)	inactive
CCOc1ccc(OCC)c(NC(=O)CSc2nnc(Cn3cnc4ccccc43)n2C)c1	inactive
CC1CCC(C(C)C)C(=O)/C1=C\c1ccc(NC(=O)CCC(=O)O)cc1 (centres undefined)	inactive
[O-][N+]12CCCCC1CCCC2CO (centres undefined)	inactive
O=C(CSc1ccc(-c2ccc(-n3cccn3)cc2)nn1)Nc1ccc([N+](=O)[O-])cc1	inactive
CCOC(=O)C1=C(c2ccccc2)N=C2SCC(=O)N2C1c1ccc(O)c(OC)c1 (centres undefined)	inactive
CC1CC1C(=O)OCC(=O)Nc1cccc(F)c1 (centres undefined)	inactive
CC(=O)n1c(C=Nc2ccccc2)c(O)c2ccccc21	inactive
CN(C(=O)CSc1nnc(-c2ccc(C(C)(C)C)cc2)n1C)C1CCS(=O)(=O)C1 (centres undefined)	inactive
COC(=O)c1cccc(NC(=O)CN2CCC(NC(=O)c3cc(OC)c(OC)c(OC)c3)CC2)c1	inactive
COc1ccc(CS(=O)/C(Cl)=C(/Cl)C(=O)Nc2ccc(OC)nc2)cc1 (centres undefined)	inactive
CCC1SC(CC)C(=O)N(CC(=O)NC2CCCCC2)C1=O (centres undefined)	inactive
NC1=NC2(CCCCC2)N(c2ccc(F)cc2F)C(N)=N1	inactive
C=CCN(c1ccccc1C(=O)NCC(=O)OCC)S(=O)(=O)c1ccc(C)cc1	inactive
CC(OC(=O)CNS(=O)(=O)/C=C/c1ccccc1)C(=O)Nc1ccc(S(=O)(=O)N2CCCC2)cc1 (centres undefined)	inactive
